Holding throughout (assay): NCI-60 one-dose screen, 48 h (100 = growth as untreated, 0 = no growth, -100 = all killed)
The test system of assay [1] is HCT-15 colon. The following applies: 10 µM unless noted.
Assay [2] has as its system HT29 colon. The following applies: 10 µM unless noted.
Assay [3] relates to SNB-75 CNS. The following applies: 10 µM unless noted.
The subject of assay [4] is SNB-19 CNS. The following applies: 10 µM unless noted.
The subject of assay [5] is U251 CNS. The following applies: 10 µM unless noted.
For assay [6], the system named is PC-3 prostate. The following applies: 10 µM unless noted.
Assay [7] relates to SK-MEL-5 melanoma. The following applies: 10 µM unless noted.
Assay [8] relates to UACC-62 melanoma. The following applies: 10 µM unless noted.
Assay [9] concerns LOX IMVI melanoma. The following applies: 10 µM.
Assay [10] relates to SK-MEL-28 melanoma. The following applies: 10 µM unless noted.
Assay [11] relates to SK-MEL-2 melanoma. The following applies: 10 µM unless noted.
The test system of assay [12] is EKVX NSCLC. The following applies: 10 µM unless noted.
Assay [13] relates to SN12C renal. The following applies: 10 µM unless noted.
For assay [14], the system named is UO-31 renal. The following applies: 10 µM unless noted.
Assay [15] deals with TK-10 renal. The following applies: 10 µM unless noted.
The subject of assay [16] is ACHN renal. The following applies: 10 µM unless noted.
For assay [17], the system named is CAKI-1 renal. The following applies: 10 µM unless noted.
Assay [18] has as its system A498 renal. The following applies: 10 µM unless noted.
Assay [19] relates to CCRF-CEM leukemia. The following applies: 10 µM unless noted.
Assay [20] deals with MOLT-4 leukemia. The following applies: 10 µM unless noted.

About 83,000 compounds went through this panel and 20% of them were active in at least one assay; those are over-represented in the sample as a whole.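 Cell lines were cultured in 96-well plates, exposed to a single compound concentration, and assessed for percent growth 48 hours later.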 Values without a mark were called inactive. Activity calls are given as the source filed them. How the source made its calls: active means growth percent below 10; inactive means the rest.

`O=C(O)c1cccc2cccc(-c3c4ccc(=O)c(O)c-4oc4c(O)c(O)ccc34)c12`: the growth in assay [1] was 105%; in [2], 103%; in assay [3], 89.6%; in assay [4] it was 98.1%; in assay [5] it was 99.5%; in [6], 92.3%. For the same compound, the growth was 94.6% in [7]; 90.6% in assay [8]; 90% in assay [9]; 97.6% in assay [10]; 96.8% in assay [11]; 83.7% in assay [12]. Further, the growth in assay [13] is 91%; in assay [14], 66.6%; in [15], 110%; in assay [16], 92.3%; in assay [17], 90.2%; in [18] it was 104%. Moreover, the growth in assay [19] was 94.7%; in [20], 82.2%.

Regarding `Clc1ccc(-n2ncc3c(NCCCN4CCOCC4)ncnc32)cc1`, the growth in assay [1] was 96.6%; in [2], 105%; in assay [3] it was 89.6%; in assay [4], 102%; in assay [5], 93.1%; in assay [6], 87.5%. For the same compound, the growth in assay [7] is 83.5%; in assay [8] it was 110%; in [9], 88.8%; in [10], 94.6%; in [11], 108%; in assay [12] it was 92.9%. Further, the growth in [13] is 99.1%; in assay [14] it was 79.6%; in assay [15], 107%; in [16], 96.4%; in assay [17], 107%; in assay [18] it was 104%. The growth in [19] is 94.4%; in assay [20], 97.7%.

Turning to `O=C(c1ccccc1)c1ccc(O)c2ncccc12`, the growth in assay [1] was 25.7%; in assay [2] it was 96.1%; in assay [3] it was 58.7%; in assay [4] it was 38.4%; in [5] it was 28.4%; in assay [6], 32.2%. Also, the growth in [7] was 26.8%; in assay [8], 33.9%; in assay [9], 31.4%; in assay [10], 68%; in assay [11], 43%; in [12], 51.1%. In addition, the growth is 31.6% in assay [13]; 7.3% (active) in [14]; 83.1% in assay [15]; 18.5% in [16]; 8.47% (active) in assay [17]; 53.1% in [18]. The growth in assay [19] was 29.5%; in assay [20], 21.2%.

Turning to `O=S(=O)(O)c1cnccn1`, the growth in [1] is 103%; in assay [2], 94.7%; in assay [3] it was 92.9%; in [4] it was 104%; in assay [5], 102%; in assay [6] it was 82.6%. Moreover, the growth is 104% in assay [7]; 99.4% in assay [8]; 98% in assay [9]; 107% in assay [10]; 102% in [11]; 97.4% in [12]. Also, the growth is 103% in [13]; 93.4% in assay [14]; 94% in assay [15]; 104% in assay [16]; 92.3% in [17]; 118% in [18]. In addition, the growth was 112% in assay [19] and 101% in assay [20].

Take `CN(C)c1ccc2cc3c(cc2c1)Oc1ccccc1N3.[Cl][Zn][Cl]`: the growth in [1] was 48.5%; in [2], 97.3%; in assay [3], 103%; in [4], 114%; in assay [5] it was 78.7%; in assay [6], 81.1%. The growth in assay [7] was 70.6%; in assay [8], 65%; in [9], 32%; in assay [10], 111%; in assay [11], 89.5%; in assay [12], 89.9%. For the same compound, the growth in [13] was 89.3%; in [14], 5.78% (active); in [15], 77.4%; in assay [16], 70.9%; in assay [17] it was 54.2%; in assay [18] it was 115%. Moreover, the figures for the growth in assay [19] and in assay [20] were 31.4% and 24.7%, respectively.

For `Cc1cc(=O)oc2cc(O)cc(O)c12`, the growth is 108% in assay [1]; 107% in assay [2]; 98.2% in assay [3]; 104% in assay [4]; 107% in assay [5]; 100% in assay [6]. The growth in [7] is 99.5%; in assay [8] it was 102%; in assay [9] it was 97.9%; in assay [10] it was 101%; in [11] it was 107%; in [12], 99.3%. The growth in assay [13] was 102%; in assay [14], 83.5%; in assay [15], 97.8%; in assay [16] it was 102%; in [17] it was 94.6%; in assay [18], 117%. Moreover, the growth was 107% in assay [19] and 99.8% in assay [20].

Turning to `Oc1ccc2ccccc2c1N=Nc1nccs1`, the growth in assay [1] is 24%; in assay [2] it was 34.7%; in assay [3], 43.3%; in [4], 74.2%; in assay [5] it was 4.79% (active); in [6] it was 35.4%. Besides, the growth in [7] is 74.7%; in [8], 0.0083% (active); in assay [9], 5.25% (active); in assay [10], 38.1%; in [11], 153%; in [12], -9.54% (active). Moreover, the growth was 34.4% in assay [13]; 59.3% in assay [14]; -14% (active) in assay [15]; 10.3% in assay [16]; -31.1% (active) in assay [17]; 136% in [18]. Also, the growth in assay [19] is -7.19% (active); in assay [20] it was -4.26% (active).

In the case of `OC(Cc1cc(CC(O)(C(F)(F)F)C(F)(F)F)nc(CC(O)(C(F)(F)F)C(F)(F)F)c1)(C(F)(F)F)C(F)(F)F`, the growth is 9.46% (active) in assay [1]; -12.1% (active) in [2]; -8.76% (active) in assay [3]; 16% in assay [4]; -60.2% (active) in [5]; 4.38% (active) in [6]. The growth in assay [7] is -83.3% (active); in assay [8], -10.6% (active); in [9], 0.881% (active); in assay [10], 26.5%; in [11] it was -28.3% (active); in assay [12] it was 16%. In addition, the growth in assay [13] was 4.86% (active); in assay [14], 6.74% (active); in assay [16], 0.867% (active); in assay [17], 4.5% (active); in assay [18] it was -18.8% (active); in assay [19], 7.23% (active). Further, the growth in [20] was -8.17% (active).

For the origin of these results see PubChem BioAssay (NCI).
